Columns and labels:
Type in all cases: functional
[1] = system: Plasmodium falciparum; assay: GSK_TCMDC: Inhibition of Plasmodium falciparum 3D7 in whole red blood cells, using parasite LDH activity as an index of growth. Test compounds present at 2uM
[2] = system: Plasmodium falciparum; assay: GSK_TCMDC: Inhibition of Plasmodium falciparum Dd2 in whole red blood cells, using parasite LDH activity as an index of growth. Test compounds present at 2uM
[3] = system: HepG2; assay: GSK_TCMDC: Percent inhibition of human HepG2 cell line. Test compounds present at 10uM.

Cc1ccc(C)c(C2CCN(CCCCNC(=O)c3ccc(NC(=O)c4ccc(Cl)cc4)cc3)CC2)c1
Inhibition [1]: 94%
Inhibition [2]: 13%
Inhibition [3]: 15%

CCC(C)c1ccc(NC(=O)C(C)c2ccc([N+](=O)[O-])cc2)cc1 (centres undefined)
Inhibition [1]: 100%
Inhibition [2]: 100%
Inhibition [3]: 14%

CC(C)c1ccc(O)cc1Nc1ccnc2ccc(C(F)(F)F)cc12
Inhibition [1]: 97%
Inhibition [2]: 90%
Inhibition [3]: 6%

From ChEMBL document CHEMBL1157539, “Thousands of chemical starting points for antimalarial lead identification” (Nature, 2010)
